Experimental findings from the supplement of paper PMC10849652 are described below.

About 7,900 targets were measured; listed, in parts, are those with a hit and a random draw of the rest. About 0.6% of all pairs of compound and target were hits.

Sequence of UniProt Q14004 (Q14004 whole entry, looked up): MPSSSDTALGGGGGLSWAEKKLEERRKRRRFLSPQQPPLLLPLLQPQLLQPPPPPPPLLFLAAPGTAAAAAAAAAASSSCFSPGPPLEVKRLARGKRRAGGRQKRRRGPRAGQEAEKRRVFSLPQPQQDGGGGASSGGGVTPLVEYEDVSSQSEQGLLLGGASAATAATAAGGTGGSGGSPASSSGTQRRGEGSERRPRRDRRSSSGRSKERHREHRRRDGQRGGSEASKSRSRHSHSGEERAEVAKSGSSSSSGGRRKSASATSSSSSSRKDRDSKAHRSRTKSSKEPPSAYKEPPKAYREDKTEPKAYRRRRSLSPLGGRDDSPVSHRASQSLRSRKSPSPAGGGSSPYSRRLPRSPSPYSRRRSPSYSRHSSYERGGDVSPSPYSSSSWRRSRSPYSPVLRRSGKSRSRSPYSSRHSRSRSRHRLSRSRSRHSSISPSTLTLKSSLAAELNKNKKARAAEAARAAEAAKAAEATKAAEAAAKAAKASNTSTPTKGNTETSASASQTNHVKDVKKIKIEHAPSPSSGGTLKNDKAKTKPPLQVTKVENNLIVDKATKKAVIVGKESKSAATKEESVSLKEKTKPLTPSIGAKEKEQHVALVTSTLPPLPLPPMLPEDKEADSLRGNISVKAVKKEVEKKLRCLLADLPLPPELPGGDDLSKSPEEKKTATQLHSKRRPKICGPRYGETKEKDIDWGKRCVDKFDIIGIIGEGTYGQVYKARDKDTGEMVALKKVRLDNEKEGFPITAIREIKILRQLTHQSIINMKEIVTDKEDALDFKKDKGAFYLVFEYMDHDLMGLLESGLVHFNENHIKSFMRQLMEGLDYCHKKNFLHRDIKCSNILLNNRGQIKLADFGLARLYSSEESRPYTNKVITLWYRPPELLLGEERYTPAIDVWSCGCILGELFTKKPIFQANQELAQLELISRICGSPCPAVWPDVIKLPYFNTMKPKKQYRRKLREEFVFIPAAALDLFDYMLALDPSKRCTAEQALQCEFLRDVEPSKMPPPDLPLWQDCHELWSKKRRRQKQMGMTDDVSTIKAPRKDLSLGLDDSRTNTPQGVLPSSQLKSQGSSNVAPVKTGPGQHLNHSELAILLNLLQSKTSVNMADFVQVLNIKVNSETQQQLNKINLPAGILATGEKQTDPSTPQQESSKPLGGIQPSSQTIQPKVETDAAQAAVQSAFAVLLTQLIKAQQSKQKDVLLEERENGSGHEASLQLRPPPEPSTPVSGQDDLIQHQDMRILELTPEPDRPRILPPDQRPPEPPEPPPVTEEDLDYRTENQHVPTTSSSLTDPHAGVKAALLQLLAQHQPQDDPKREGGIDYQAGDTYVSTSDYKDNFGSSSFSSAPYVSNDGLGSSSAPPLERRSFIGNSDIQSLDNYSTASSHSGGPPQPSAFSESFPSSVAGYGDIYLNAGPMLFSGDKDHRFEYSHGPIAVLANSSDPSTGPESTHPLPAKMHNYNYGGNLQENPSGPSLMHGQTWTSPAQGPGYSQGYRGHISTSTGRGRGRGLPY
Sequence of UniProt Q13901 (Q13901 whole entry, looked up): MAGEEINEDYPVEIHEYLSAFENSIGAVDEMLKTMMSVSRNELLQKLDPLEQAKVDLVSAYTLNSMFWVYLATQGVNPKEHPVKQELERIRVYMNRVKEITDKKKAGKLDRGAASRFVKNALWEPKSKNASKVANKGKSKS
Sequence of UniProt P42575 (P42575 whole entry, looked up): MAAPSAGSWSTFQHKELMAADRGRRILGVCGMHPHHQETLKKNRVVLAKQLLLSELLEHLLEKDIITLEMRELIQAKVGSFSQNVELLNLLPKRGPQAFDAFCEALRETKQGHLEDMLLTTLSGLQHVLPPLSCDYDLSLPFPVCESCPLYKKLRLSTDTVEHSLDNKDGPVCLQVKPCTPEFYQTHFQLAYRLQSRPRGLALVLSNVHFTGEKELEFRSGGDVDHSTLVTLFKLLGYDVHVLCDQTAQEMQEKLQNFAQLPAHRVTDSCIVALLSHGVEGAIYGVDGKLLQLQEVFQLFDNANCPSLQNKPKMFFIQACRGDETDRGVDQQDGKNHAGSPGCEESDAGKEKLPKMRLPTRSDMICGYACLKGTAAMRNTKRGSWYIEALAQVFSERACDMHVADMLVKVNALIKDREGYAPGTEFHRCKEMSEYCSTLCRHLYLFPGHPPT
Sequence of UniProt P21127 (P21127 whole entry, looked up): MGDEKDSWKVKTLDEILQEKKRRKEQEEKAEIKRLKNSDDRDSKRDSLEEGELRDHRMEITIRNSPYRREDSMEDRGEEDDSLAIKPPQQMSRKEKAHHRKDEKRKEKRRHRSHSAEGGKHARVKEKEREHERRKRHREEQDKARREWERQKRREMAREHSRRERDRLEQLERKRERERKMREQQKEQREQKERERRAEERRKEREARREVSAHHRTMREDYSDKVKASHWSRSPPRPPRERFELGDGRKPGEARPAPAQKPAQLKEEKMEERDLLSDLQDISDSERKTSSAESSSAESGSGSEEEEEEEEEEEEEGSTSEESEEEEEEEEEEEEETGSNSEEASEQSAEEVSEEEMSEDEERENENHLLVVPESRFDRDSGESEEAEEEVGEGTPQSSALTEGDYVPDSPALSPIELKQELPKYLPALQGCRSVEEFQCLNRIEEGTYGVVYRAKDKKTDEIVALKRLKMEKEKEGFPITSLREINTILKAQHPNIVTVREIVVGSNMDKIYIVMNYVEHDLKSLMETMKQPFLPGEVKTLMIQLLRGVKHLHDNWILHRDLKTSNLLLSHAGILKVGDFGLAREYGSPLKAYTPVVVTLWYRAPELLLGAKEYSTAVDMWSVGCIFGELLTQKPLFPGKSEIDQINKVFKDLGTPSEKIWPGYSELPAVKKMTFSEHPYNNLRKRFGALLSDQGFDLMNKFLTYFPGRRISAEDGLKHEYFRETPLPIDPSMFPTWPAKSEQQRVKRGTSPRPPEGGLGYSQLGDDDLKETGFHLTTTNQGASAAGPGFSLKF
Sequence of UniProt P55211 (P55211 whole entry, looked up): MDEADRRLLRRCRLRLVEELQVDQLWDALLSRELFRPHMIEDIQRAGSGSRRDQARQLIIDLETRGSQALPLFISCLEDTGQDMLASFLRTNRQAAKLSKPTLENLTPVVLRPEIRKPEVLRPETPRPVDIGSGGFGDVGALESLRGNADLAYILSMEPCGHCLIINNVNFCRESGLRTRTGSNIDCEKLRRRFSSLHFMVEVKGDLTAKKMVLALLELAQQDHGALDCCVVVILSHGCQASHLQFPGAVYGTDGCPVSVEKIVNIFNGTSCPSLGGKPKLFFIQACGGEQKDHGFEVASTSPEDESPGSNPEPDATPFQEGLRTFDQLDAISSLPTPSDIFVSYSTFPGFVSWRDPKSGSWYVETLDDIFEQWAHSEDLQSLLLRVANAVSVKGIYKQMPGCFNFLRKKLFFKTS
Sequence of UniProt Q8IWY9 (Q8IWY9 whole entry, looked up): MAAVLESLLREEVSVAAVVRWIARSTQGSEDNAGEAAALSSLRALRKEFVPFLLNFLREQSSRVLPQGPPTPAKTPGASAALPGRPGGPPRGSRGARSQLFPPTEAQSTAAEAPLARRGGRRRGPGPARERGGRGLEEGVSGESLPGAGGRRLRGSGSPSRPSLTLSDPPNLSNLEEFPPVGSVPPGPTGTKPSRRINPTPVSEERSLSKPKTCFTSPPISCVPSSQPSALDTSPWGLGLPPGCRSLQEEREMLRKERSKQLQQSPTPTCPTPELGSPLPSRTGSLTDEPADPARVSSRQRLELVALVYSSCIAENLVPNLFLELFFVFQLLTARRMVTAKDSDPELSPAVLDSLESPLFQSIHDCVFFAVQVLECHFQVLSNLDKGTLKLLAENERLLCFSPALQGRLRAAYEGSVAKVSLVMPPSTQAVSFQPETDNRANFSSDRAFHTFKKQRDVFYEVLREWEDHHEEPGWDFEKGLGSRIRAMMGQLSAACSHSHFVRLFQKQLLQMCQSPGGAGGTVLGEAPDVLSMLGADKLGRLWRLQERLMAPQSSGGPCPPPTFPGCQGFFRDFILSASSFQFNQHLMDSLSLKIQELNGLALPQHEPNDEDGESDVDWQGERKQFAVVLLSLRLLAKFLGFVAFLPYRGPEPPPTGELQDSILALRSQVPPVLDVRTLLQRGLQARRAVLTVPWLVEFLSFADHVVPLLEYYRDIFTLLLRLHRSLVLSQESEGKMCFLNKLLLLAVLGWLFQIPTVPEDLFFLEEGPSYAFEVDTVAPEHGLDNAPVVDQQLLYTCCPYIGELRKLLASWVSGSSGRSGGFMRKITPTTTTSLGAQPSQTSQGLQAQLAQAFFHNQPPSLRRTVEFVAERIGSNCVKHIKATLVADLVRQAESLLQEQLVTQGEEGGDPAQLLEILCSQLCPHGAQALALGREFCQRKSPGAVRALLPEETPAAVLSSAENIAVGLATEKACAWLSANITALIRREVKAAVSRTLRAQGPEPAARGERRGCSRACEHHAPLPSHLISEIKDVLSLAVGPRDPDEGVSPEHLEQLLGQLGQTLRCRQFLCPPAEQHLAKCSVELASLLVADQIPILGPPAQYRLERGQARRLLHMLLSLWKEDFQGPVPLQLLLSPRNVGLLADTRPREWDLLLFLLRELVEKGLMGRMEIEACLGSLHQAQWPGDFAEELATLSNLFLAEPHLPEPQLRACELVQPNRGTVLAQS
Sequence of UniProt O95319 (O95319 whole entry, looked up): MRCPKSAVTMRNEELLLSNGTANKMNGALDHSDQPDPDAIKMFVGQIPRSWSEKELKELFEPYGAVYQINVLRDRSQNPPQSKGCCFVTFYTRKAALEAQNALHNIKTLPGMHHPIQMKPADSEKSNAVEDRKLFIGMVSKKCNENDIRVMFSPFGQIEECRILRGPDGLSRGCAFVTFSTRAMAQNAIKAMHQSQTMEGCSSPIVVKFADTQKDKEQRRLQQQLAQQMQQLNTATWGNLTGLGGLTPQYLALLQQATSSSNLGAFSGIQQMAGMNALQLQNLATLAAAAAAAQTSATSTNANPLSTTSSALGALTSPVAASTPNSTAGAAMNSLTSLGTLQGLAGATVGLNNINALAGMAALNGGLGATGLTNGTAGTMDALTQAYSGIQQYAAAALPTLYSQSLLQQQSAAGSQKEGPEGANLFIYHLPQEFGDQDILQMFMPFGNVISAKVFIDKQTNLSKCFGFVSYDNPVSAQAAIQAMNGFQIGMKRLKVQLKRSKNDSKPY

Compound in this assay: CC1=C(C=C(C=C1)NC(=O)C2=CC(=CC=C2)N(C)C)NC(=O)C3=CC=C(C=C3)O
In words: log2 fold change, soluble protein after heating vs DMSO (PISA); higher = thermal stabilisation; K562 cells, 10 uM, 30 min; active = over 0.2 and 3.5 SD of the protein, either way, in both replicates (recomputed). Put shortly:
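Thermal stability values are relative to control samples and come from duplicates. They are expressed as log2 fold changes. For measurement, K562 cells (2×10^6 cells/mL) received 10 μM compound for 30 min, and aliquots were heated for 3 min over 48°C-58°C, pooled, and extracted at 4°C in PBS with 0.5% NP-40. Soluble protein, the supernatant after 21,000xg for 90 min, was quantified by TMTpro 16plex LC-MS/MS with equalised channel sums.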
Take CDCA2 (UniProt Q69YH5): the log2 fold change was 0.033 (inactive). For COPS8 (UniProt Q99627), the log2 fold change is -0.04 (inactive). For CASP9 (UniProt P55211) the value was -0.091 (inactive); for CNOT4 isoform 6 (UniProt O95628), -0.012 (inactive); for CNOT2 (UniProt Q9NZN8), 0.136 (inactive).

CCAR2 isoform 2 (UniProt Q8N163): the log2 fold change is -0.048 (inactive).

As to COX6B1 (UniProt P14854), the log2 fold change was -0.144 (inactive). As for COPS3 (UniProt Q9UNS2), the log2 fold change is -0.013 (inactive).

Regarding CDAN1 (UniProt Q8IWY9), the log2 fold change is 0.046 (inactive). Take CRTC2 (UniProt Q53ET0): the log2 fold change is 0.055 (inactive). Then COASY isoform 2 (UniProt Q13057), with -0.058 (inactive); and CDC26 (UniProt Q8NHZ8), with 0.029 (inactive); and CPSF1 (UniProt Q10570), with 0 (inactive). For CSNK2A2 (UniProt P19784) the value was 0.009 (inactive). For the target CLCN3 isoform 2 (UniProt P51790), the log2 fold change is 0.002 (inactive).

On to CAVIN1 (UniProt Q6NZI2), for which the log2 fold change is -0.066 (inactive). For CBX5 (UniProt P45973), the log2 fold change is 0.029 (inactive). Then CAMK2G isoform 6 (UniProt Q13555), with -0.055 (inactive); and CNTN4 (UniProt Q8IWV2), with 0 (inactive); and CDK13 (UniProt Q14004), with 0.027 (inactive). Then CDK9 isoform 2 (UniProt P50750), with -0.067 (inactive); and CDKN2AIP (UniProt Q9NXV6), with -0.01 (inactive).

As to C1D (UniProt Q13901), the log2 fold change is 0.002 (inactive). Then COX5B (UniProt P10606), with -0.096 (inactive); and CLTB (UniProt P09497), with -0.025 (inactive). As to CHD3 isoform 3 (UniProt Q12873), the log2 fold change was -0.035 (inactive). Take CELF2 isoform 3 (UniProt O95319): the log2 fold change is 0.01 (inactive).

With CSNK1D (UniProt P48730), the log2 fold change is 0.003 (inactive). On to CDK5 (UniProt Q00535), for which the log2 fold change is -0.009 (inactive). Then CASP2 (UniProt P42575), with 0.001 (inactive). For CLINT1 isoform 3 (UniProt Q14677) the value was -0.001 (inactive); for CAMKK2 (UniProt Q96RR4), 0.024 (inactive); for CDK11B (UniProt P21127), 0.214 (inactive). Then C4orf33 (UniProt Q8N1A6), with 0.04 (inactive). Take CALCOCO2 isoform 4 (UniProt Q13137): the log2 fold change was -0.008 (inactive).
